Results: PubChem BioAssay (Tox21)
Results filed as inconclusive are left out. Calls of active or inactive are those of the source. Unless noted, calls come from the whole dose curve.

Legend:
[1] = Nuclear factor erythroid 2-related factor 2/antioxidant responsive element (Nrf2/ARE) small molecule agonists: luciferase reporter gene qHTS assay in human keratinocytes (AID 1919969); note: nearly all actives have a fitted effect of over 35% in size; note: potency is the fitted concentration of half-maximal effect
[2] = target: KiSS-1 receptor (Homo sapiens) (UniProt Q969F8); assay: Human kisspeptin (KISS1R) small molecule agonists, calcium flux assay in KISS1R-HEK293 cells (AID 1920064; active = well fitted activation curve with a large enough effect in the repeat runs)
Outline: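 Cells plated and incubated 18 h; dye added, 1 h at 37 C; compounds in DMSO pinned in; signal read at 480/540 nm every second for 3 min. Each compound tested at 15 concentrations in triplicate.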

[3] = G protein-coupled receptor (GPCR) small molecule agonists, calcium flux assay: HEK293 wild type cell line counter screen (AID 1920065)
Outline: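 Counter-screen of the Tox21 10K library for non-specific calcium release: dye-loaded cells received compounds in DMSO and were monitored by kinetic fluorescence (480/540 nm, 3 min). Fifteen concentrations, run in triplicate.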

[4] = p53 small molecule agonists, cell-based qHTS assay with human liver microsomes (AID 1963577)
Outline: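 Cells carrying a p53-responsive bla reporter were rested 5 h (37 C, 5% CO2) before compound transfer. Human liver microsomes plus NADPH, 0.5 mg/mL final apiece, supplied metabolism during the 16 h 37 C exposure.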

[5] = p53 small molecule agonists, cell-based qHTS assay with rat liver microsomes (AID 1963578)
Outline: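 Fluorescence from a beta-lactamase reporter under a p53 response element was measured after cells had been incubated 16 h at 37 C with test compound and rat liver microsomes plus NADPH (0.5 mg/mL final each).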

[6] = p53 small molecule agonists, cell-based qHTS assay with human liver microsomes: qHTS cell viability counter screen (AID 1963579); note: nearly all actives have a fitted effect of over 45% in size
Outline: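 Seed p53RE-bla cells at 4,000 per well; incubate 5 h at 37 C; add compound, human liver microsomes and NADPH; incubate 16 h at 37 C; add CellTiter-Glo; after 30 min at room temperature, read luminescence.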

[7] = p53 small molecule agonists, cell-based qHTS assay with rat liver microsomes: qHTS cell viability counter screen (AID 1963580); note: nearly all actives have a fitted effect of over 45% in size; note: potency is the fitted concentration of half-maximal effect
Outline: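 In HCT-116 cells carrying a p53 response element-bla reporter, compounds were metabolically activated in situ by rat liver microsomes with NADPH over 16 h. Cell ATP content then served as the cytotoxicity measure.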

[8] = target: 5-hydroxytryptamine receptor 2A (Homo sapiens) (UniProt P28223); assay: 5-hydroxytryptamine receptor 2A (HTR2A) small molecule antagonists, cell-based qHTS assay (AID 1963586); note: nearly all actives have a fitted effect of over 45% in size
Outline: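 Antagonist-mode intracellular calcium assay: DOI (4 nM) added after 5 min compound pre-incubation at room temperature to dye-loaded HTR2A-CHO cells. Fluorescence followed for 3 min, sampled every second.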

[9] = target: 5-hydroxytryptamine receptor 2A (Homo sapiens) (UniProt P28223); assay: 5-hydroxytryptamine receptor 2A (HTR2A) small molecule agonists, cell-based qHTS assay (AID 1963587); note: nearly all actives have a fitted effect of over 30% in size; note: potency is the fitted concentration of half-maximal effect
Outline: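 HTR2A-CHO cells, plated 18 h at 37 C/5% CO2, dye-loaded 1 h at 37 C; compounds in DMSO added by pin tool (agonist mode). Intracellular calcium flux read as kinetic fluorescence on FDSS over 2 min at 1 s intervals.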

[10] = target: Muscarinic acetylcholine receptor M1 (Homo sapiens) (UniProt P11229); assay: Cholinergic receptor muscarinic 1 (CHRM1) small molecule antagonists, cell-based qHTS assay (AID 1963588); note: nearly all actives have a fitted effect of over 40% in size
Outline: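 CHRM1-CHO calcium-flux assay, antagonist mode. Cells were seeded 18 h, dye-loaded 1 h at 37 C and given compound for 5 min at RT, then acetylcholine was added at 50nM. FDSS fluorescence was read 3 min; 15 concentrations, three runs.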

[11] = target: Muscarinic acetylcholine receptor M1 (Homo sapiens) (UniProt P11229); assay: Cholinergic receptor muscarinic 1 (CHRM1) small molecule agonists, cell-based qHTS assay (AID 1963589); note: nearly all actives have a fitted effect of over 35% in size
Outline: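 Agonist-mode qHTS in CHO cells stably carrying human muscarinic M1. Intracellular calcium is tracked by fluorescence every second after compound transfer; each compound runs at 15 concentrations in three independent runs.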

[12] = cAMP Responsive Elements (CRE) small molecule agonists, cell-based qHTS assay (AID 1963590); note: potency is the fitted concentration of half-maximal effect
Outline: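 Agonist mode qHTS in CRE-bla HEK 293T cells: compounds dosed from DMSO for 3 h at 37 C/5% CO2, followed by LiveBLAzer B/G FRET substrate for 2 h at room temperature.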

[13] = target: Beta-2 adrenergic receptor (Homo sapiens) (UniProt P07550); assay: Adrenergic beta2 receptor (ADRB2) small molecule antagonists, cell-based qHTS assay (AID 1963592); note: series mostly up to about 92 µM; nearly all actives have a fitted effect of over 50% in size
Outline: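 Cells (CHO, stable ADRB2 overexpression) incubated 18-20hr at 37C; compounds added from DMSO; agonist mix (1nM isoproterenol, 100uM IBMX, 25uM Ro-20-1724) added; 0.5hr RT; d2-cAMP and anti-cAMP-cryptate added; 1hr RT; 665/615 nm read.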

[14] = target: D(2) dopamine receptor (Homo sapiens) (UniProt P14416); assay: Dopamine D2 receptor (DRD2) small molecule antagonists, cell-based qHTS assay (AID 1963595; active = well fitted inhibition curve with a large enough effect in the signal ratio in the repeat runs, with a control signal flat; the % refers to the signal ratio; note: potency is the fitted concentration of half-maximal effect)
Outline: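 HEK293 cells stably expressing DRD2 were preincubated with 0.1 mM Ro20-1724, then with compound for 10 min at room temperature. Cells were stimulated with 200 nM NKH477 plus 12 nM quinpirole for 30 min, and cAMP was read by HTRF.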

[15] = target: Gonadotropin-releasing hormone receptor (Homo sapiens) (UniProt P30968); assay: Human gonadotropin-releasing hormone receptor (GnRHR) small molecule agonists, calcium flux assay in GnRHR-HEK293 cells (AID 1920063); note: nearly all actives have a fitted effect of over 35% in size
Outline: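 Cells: HEK293 stably expressing human GnRHR. Steps: overnight (18 h) culture, 1 h calcium dye loading at 37 C, compound addition, kinetic fluorescence read at 480/540 nm. Each compound tested at 15 concentrations in triplicate.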

[16] = p53 small molecule agonists, cell-based qHTS assay: qHTS cell viability counter screen (AID 1963581); note: nearly all actives have a fitted effect of over 45% in size
Outline: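 Cells: HCT-116 with p53 response element-driven beta-lactamase. Treatment: 16 h, 37 C, compounds in DMSO. Read: CellTiter-Glo luminescence after 30 min RT.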

[17] = cAMP Responsive Elements (CRE) small molecule antagonists, cell-based qHTS assay (AID 1963591; active = well fitted inhibition curve with a large enough effect in the signal ratio in the repeat runs, not every such curve was filed as active; the % refers to the signal ratio)
Outline: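 Antagonist mode: test compounds are co-incubated with the adenylyl cyclase activator NKH477 (0.25 uM final) on CRE-bla HEK293T cells for 3 h at 37 °C, followed by LiveBLAzer substrate loading.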

[18] = target: D(2) dopamine receptor (Homo sapiens) (UniProt P14416); assay: Dopamine D2 receptor (DRD2) small molecule agonists, cell-based qHTS assay (AID 1963594); note: nearly all actives have a fitted effect of over 35% in size
Outline: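 HEK293 cells stably expressing DRD2 were cultured 24 h at 37 C, then given Ro20-1724 (0.1 mM final) and compounds for 10 min at room temperature. NKH477 (200nM) was then added for 30 min. cAMP was read by HTRF.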

[19] = p53 small molecule agonists, cell-based qHTS assay (AID 1963582; active = well fitted activation curve with a large enough effect in the signal ratio in the repeat runs, not every such curve was filed as active; the % refers to the signal ratio)
Outline: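 Quantitative HTS in p53RE-bla cells: after a 5 h settling period, compounds delivered in DMSO were left on cells for 16 h at 37 C, and reporter induction was measured as fluorescence following 2 h substrate loading.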

[20] = target: Beta-2 adrenergic receptor (Homo sapiens) (UniProt P07550); assay: Adrenergic beta2 receptor (ADRB2) small molecule agonists, cell-based qHTS assay (AID 1963593);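 note: CHO cells stably overexpressing human ADRB2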
Outline: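 CHO cells stably over-expressing ADRB2 were plated overnight at 37C, then dosed with compounds plus a stimulation mix containing 100uM IBMX and 25uM Ro-20-1724 for 0.5hr at room temperature. cAMP was measured by HTRF competition, 1hr.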
% is set by controls: 0 for no effect and ±100 for the full control effect.

Chain of Gonadotropin-releasing hormone receptor (Homo sapiens) (P30968 whole entry, looked up): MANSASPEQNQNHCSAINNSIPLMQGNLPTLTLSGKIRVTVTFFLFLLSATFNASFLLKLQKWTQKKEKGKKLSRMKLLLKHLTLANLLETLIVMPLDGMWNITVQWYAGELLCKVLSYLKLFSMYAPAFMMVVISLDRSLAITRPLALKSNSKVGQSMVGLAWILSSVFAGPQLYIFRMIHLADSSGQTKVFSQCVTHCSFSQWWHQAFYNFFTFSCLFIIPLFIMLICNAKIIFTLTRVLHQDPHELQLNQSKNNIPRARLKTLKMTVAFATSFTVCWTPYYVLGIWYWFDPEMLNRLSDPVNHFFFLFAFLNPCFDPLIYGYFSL
Chain of Beta-2 adrenergic receptor (Homo sapiens) (P07550 whole entry, looked up): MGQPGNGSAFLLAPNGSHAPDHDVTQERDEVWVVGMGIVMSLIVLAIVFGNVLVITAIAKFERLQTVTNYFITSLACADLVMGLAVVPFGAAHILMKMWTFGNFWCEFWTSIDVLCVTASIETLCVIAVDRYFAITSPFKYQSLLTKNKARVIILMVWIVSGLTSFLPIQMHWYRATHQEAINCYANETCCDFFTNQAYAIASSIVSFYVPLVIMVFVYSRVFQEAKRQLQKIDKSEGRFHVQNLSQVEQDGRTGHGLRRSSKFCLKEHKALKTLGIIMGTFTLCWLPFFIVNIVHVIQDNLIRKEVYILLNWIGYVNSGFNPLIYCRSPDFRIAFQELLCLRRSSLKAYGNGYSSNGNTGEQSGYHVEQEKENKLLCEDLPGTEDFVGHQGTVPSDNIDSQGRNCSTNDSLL
Chain of Muscarinic acetylcholine receptor M1 (Homo sapiens) (P11229 whole entry, looked up): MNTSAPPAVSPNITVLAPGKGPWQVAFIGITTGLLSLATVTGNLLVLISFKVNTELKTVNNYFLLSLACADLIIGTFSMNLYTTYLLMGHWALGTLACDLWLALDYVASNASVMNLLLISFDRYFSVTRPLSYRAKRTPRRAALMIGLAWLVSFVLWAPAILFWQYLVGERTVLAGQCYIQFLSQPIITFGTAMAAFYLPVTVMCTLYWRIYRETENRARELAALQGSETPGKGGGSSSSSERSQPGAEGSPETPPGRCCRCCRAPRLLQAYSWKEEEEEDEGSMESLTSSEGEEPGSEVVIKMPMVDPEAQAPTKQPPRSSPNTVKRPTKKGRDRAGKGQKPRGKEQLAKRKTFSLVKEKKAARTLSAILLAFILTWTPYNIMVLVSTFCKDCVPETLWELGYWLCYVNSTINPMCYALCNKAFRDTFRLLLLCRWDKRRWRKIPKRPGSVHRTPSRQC
Chain of KiSS-1 receptor (Homo sapiens) (Q969F8 whole entry, looked up): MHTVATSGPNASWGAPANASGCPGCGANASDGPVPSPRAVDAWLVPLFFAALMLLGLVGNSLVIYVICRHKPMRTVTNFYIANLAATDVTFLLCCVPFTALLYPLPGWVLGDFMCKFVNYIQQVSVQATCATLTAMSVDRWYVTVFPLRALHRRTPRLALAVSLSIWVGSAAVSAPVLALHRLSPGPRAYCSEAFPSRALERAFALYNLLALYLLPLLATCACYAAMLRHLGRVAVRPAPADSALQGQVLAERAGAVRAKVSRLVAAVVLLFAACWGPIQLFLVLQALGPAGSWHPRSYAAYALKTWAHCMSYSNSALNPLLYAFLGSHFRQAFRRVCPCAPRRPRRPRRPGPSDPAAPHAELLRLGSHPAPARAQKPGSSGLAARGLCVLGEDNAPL
Chain of 5-hydroxytryptamine receptor 2A (Homo sapiens) (P28223 whole entry, looked up): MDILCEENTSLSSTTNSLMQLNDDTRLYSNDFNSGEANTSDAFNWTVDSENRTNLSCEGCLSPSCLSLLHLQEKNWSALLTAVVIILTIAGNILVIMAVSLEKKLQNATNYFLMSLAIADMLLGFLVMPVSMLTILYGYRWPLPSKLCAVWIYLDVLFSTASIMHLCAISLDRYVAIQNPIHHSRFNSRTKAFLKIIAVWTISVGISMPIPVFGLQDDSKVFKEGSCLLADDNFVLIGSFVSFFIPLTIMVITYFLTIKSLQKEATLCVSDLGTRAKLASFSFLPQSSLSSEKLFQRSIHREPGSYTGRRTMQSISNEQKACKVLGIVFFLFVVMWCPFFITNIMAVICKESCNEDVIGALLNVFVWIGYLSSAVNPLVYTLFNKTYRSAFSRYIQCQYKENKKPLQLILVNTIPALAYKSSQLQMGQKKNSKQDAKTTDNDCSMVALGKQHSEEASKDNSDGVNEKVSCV
Chain of D(2) dopamine receptor (Homo sapiens) (P14416 whole entry, looked up): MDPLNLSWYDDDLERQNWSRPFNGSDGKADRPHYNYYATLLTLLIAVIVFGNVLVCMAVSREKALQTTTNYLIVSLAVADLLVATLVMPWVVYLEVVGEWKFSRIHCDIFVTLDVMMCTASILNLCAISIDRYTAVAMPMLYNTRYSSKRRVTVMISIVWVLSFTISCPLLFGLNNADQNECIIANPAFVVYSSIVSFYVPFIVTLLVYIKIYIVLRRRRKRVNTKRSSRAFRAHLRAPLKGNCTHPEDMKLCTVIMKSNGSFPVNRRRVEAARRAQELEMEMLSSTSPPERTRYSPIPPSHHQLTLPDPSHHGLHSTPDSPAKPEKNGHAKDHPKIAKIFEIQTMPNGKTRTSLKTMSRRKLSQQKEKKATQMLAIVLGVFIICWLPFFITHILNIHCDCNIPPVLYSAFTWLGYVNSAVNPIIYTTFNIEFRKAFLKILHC

CC(C)=CCNc1ncnc2c1ncn2[C@@H]1O[C@H](CO)[C@@H](O)[C@H]1O
active: Potency [1] 7.5 µM | Potency [12] 11.9 µM | Potency [14] 9.44 µM
inactive: Potency [2] | Potency [3] | Potency [4] | Potency [5] | Potency [6] | Potency [7] | Potency [8] | Potency [9] | Potency [10] | Potency [11] | Potency [13]

CC(C)(C)c1ccc(-c2ccc(C(C)(C)C)cc2)cc1
inactive: Potency [1] | Potency [15] | Potency [3] | Potency [6] | Potency [7] | Potency [16] | Potency [8] | Potency [9] | Potency [10] | Potency [11] | Potency [12] | Potency [17] | Potency [13] | Potency [18] | Potency [14]

C[C@@H]1CN(c2c(F)c(F)c3c(=O)c(C(=O)O)cn(C4CC4)c3c2F)C[C@H](C)N1
inactive: activity, positive = activation [1] 2.76% [at 19 µM] | activity change [15] 0.18% [at 11.8 µM, stronger effect = higher value] | activation [3] -1.01% [at 11.8 µM] | activity change, negative = cytotoxicity [6] 0.644% [at 13.5 µM] | activity change, negative = cytotoxicity [7] 9.6% [at 13.5 µM] | activity change, negative = cytotoxicity [16] -8.27% [at 13.5 µM] | activity, negative = inhibition [8] 0.835% [at 12.7 µM] | activation [9] -2.83% [at 15.9 µM] | activity, negative = inhibition [10] 7.07% [at 12.6 µM] | activation [11] -1.01% [at 15.8 µM] | activation [12] -2.17% [at 19 µM] | activation [18] 18.6% [at 19 µM] | activity change, negative = inhibition [14] -0.82% [at 18.9 µM]

COc1cc2ncnc(Nc3cccc(Cl)c3)c2cc1OC
inactive: activity, positive = activation [1] -25.9% [at 19 µM] | activation [2] 1.01% [at 15.8 µM] | activation [3] -0.385% [at 11.8 µM] | activation [4] -11.3% [at 13.5 µM] | activation [5] -0.041% [at 13.6 µM] | activity change, negative = cytotoxicity [6] -15.6% [at 13.5 µM] | activity change, negative = cytotoxicity [7] -3.32% [at 13.5 µM] | activation [19] -4.37% [at 13.5 µM] | activation [9] -3.99% [at 15.9 µM] | activity, negative = inhibition [10] -4.44% [at 12.6 µM] | activation [11] -1.11% [at 15.8 µM] | activity change, negative = inhibition [13] -2.49% [at 19 µM] | activation [18] -4.16% [at 19 µM] | activity change, negative = inhibition [14] -0.58% [at 18.9 µM]

O=S(=O)(O)c1cc(S(=O)(=O)O)c2c(N=Nc3ccccc3)c(O)ccc2c1
inactive: Potency [1] | Potency [2] | Potency [3] | Potency [4] | Potency [5] | Potency [6] | Potency [7] | Potency [16] | Potency [19] | Potency [8] | Potency [9] | Potency [10] | Potency [11] | Potency [12] | Potency [17] | Potency [20]

Oc1cccc2c(O)cccc12
active: Potency [1] 27.3 µM | Potency [7] 32.4 µM
inactive: Potency [2] | Potency [3] | Potency [4] | Potency [5] | Potency [16] | Potency [8] | Potency [9] | Potency [10] | Potency [11] | Potency [12] | Potency [17] | Potency [18] | Potency [14]

CCCCCCCC/C=C\CCCCCCCC(=O)N(C)CC(=O)O
active: Potency [1] 54.5 µM
inactive: Potency [15] | Potency [3] | Potency [4] | Potency [5] | Potency [6] | Potency [19] | Potency [10] | Potency [11] | Potency [13] | Potency [20] | Potency [18] | Potency [14]

CCCCCC/C=C\CCCCCCCC(=O)O
inactive: Potency [1] | Potency [15] | Potency [3] | Potency [5] | Potency [6] | Potency [7] | Potency [19] | Potency [8] | Potency [9] | Potency [10] | Potency [11] | Potency [12] | Potency [17] | Potency [13] | Potency [20] | Potency [18] | Potency [14]

CN(C)c1ccc(N=Nc2ccccc2C(=O)O)cc1
active: Potency [1] 61.1 µM
inactive: Potency [15] | Potency [3] | Potency [4] | Potency [5] | Potency [7] | Potency [8] | Potency [9] | Potency [10] | Potency [11] | Potency [13] | Potency [18] | Potency [14]

CCCCc1oc2ccc(NS(C)(=O)=O)cc2c1C(=O)c1ccc(OCCCN(CCCC)CCCC)cc1
inactive: Potency [1] | Potency [15] | Potency [3] | Potency [4] | Potency [5] | Potency [6] | Potency [7] | Potency [8] | Potency [10] | Potency [11] | Potency [13] | Potency [18]

CCC1OCC(COc2ccc(Oc3ccccc3)cc2)O1 (stereo not drawn)
inactive: Potency [2] | Potency [3] | Potency [4] | Potency [5] | Potency [16] | Potency [19] | Potency [8] | Potency [9] | Potency [10] | Potency [11] | Potency [12] | Potency [17] | Potency [13] | Potency [20] | Potency [18]
active: Potency [1] 68.6 µM

CCC(CN)=C(c1ccccc1)c1ccccc1
active: Potency [9] 23.9 µM
inactive: Potency [1] | Potency [2] | Potency [3] | Potency [4] | Potency [5] | Potency [6] | Potency [7] | Potency [16] | Potency [19] | Potency [8] | Potency [11] | Potency [13] | Potency [18] | Potency [14]
